# From PubChem BioAssay (EPA / NIEHS)
# Active and inactive are the calls of the source. How the source made its calls: active means hit-call score of the fitted dose curve at least 0.9, where 1 is the maximum; inactive means score below 0.9.
# Read-out: Interleukin-1 alpha (IL1a), IL1A (gene 3552)
# Experiment: BSK_BE3C_IL1a: BioMAP Diversity Plus: BE3C Assay for Interleukin-1 alpha (IL1a) Biomarker Activity (AID 2283016)
# Details: primary human bronchial epithelial cells; actives raise or lower the signal
# In short: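 Human primary bronchial epithelial cells (BE3C system) were dosed with compound and IL-1a measured by ELISA 24 h later. Activity was fitted bidirectionally against DMSO baseline; cytotoxicity was tracked in parallel cultures by SRB total-protein staining.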
SMILES,outcome,AC50
O=[N+]([O-])c1cc(C(F)(F)F)ccc1Cl,inactive,–
O=C1OC2(c3cc(Br)c(O)c(Br)c3Oc3c2cc(Br)c(O)c3Br)c2c(Cl)c(Cl)c(Cl)c(Cl)c21,–,0.967 µM (active)
O=P(c1ccccc1)(c1ccccc1)c1ccccc1,inactive,–
BrC1CCC(Br)C(Br)CCC(Br)C(Br)CCC1Br (configuration not stated),inactive,–
CCCCC(CC)COC(=O)/C=C\C(=O)OCC(CC)CCCC (configuration not stated),inactive,–
Cc1ccc2n[nH]nc2c1,inactive,–
CC[Si](OC(C)=O)(OC(C)=O)OC(C)=O,inactive,–

# Read-out: Monocyte Chemoattractant Protein-1 (MCP1), CCL2 (gene 6347)
# Experiment: BSK_3C_MCP1: BioMAP Diversity Plus: 3C Assay for Monocyte Chemoattractant Protein-1 (MCP1) Biomarker Activity (AID 2283017)
# Details: primary human endothelial cells (HUVEC); actives raise or lower the signal
# In short: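 Primary human umbilical vein endothelial cells (3C system) were exposed to test chemical for 24 h, after which MCP-1 was quantified by ELISA. Activity was fitted bidirectionally against DMSO as negative control and baseline.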
SMILES,outcome,AC50
O=[N+]([O-])c1cc(C(F)(F)F)ccc1Cl,inactive,–
O=C1OC2(c3cc(Br)c(O)c(Br)c3Oc3c2cc(Br)c(O)c3Br)c2c(Cl)c(Cl)c(Cl)c(Cl)c21,–,4.82 µM (active)
O=P(c1ccccc1)(c1ccccc1)c1ccccc1,inactive,–
BrC1CCC(Br)C(Br)CCC(Br)C(Br)CCC1Br (configuration not stated),–,4.64 µM (active)
CCCCC(CC)COC(=O)/C=C\C(=O)OCC(CC)CCCC (configuration not stated),inactive,–
Cc1ccc2n[nH]nc2c1,inactive,–
CC[Si](OC(C)=O)(OC(C)=O)OC(C)=O,inactive,–

# Read-out: Monocyte Chemoattractant Protein-1 (MCP1), CCL2 (gene 6347)
# Experiment: BSK_4H_MCP1: BioMAP Diversity Plus: 4H Assay for Monocyte Chemoattractant Protein-1 (MCP1) Biomarker Activity (AID 2283018)
# Details: primary human endothelial cells (HUVEC); actives raise or lower the signal
# In short: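 Human umbilical vein endothelial cells (4H system) dosed with chemical; MCP-1 measured by ELISA 24 h after dosing. Bidirectional curve fitting against DMSO negative control as baseline; parallel SRB total-protein staining tracks overt cytotoxicity.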
SMILES,outcome,AC50
O=[N+]([O-])c1cc(C(F)(F)F)ccc1Cl,inactive,–
O=C1OC2(c3cc(Br)c(O)c(Br)c3Oc3c2cc(Br)c(O)c3Br)c2c(Cl)c(Cl)c(Cl)c(Cl)c21,–,1.57 µM (active)
O=P(c1ccccc1)(c1ccccc1)c1ccccc1,inactive,–
BrC1CCC(Br)C(Br)CCC(Br)C(Br)CCC1Br (configuration not stated),–,1.58 µM (active)
CCCCC(CC)COC(=O)/C=C\C(=O)OCC(CC)CCCC (configuration not stated),inactive,–
Cc1ccc2n[nH]nc2c1,inactive,–
CC[Si](OC(C)=O)(OC(C)=O)OC(C)=O,inactive,–

# Read-out: Human Leukocyte Antigen - DR isotype (HLADR), HLA-DRA (gene 3122)
# Experiment: BSK_3C_HLADR: BioMAP Diversity Plus: 3C Assay for Human Leukocyte Antigen - DR isotype (HLADR) Biomarker Activity (AID 2283019);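 on outcome: ELISA of cell-surface HLA-DR on HUVEC 24 h after dosing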
# Details: primary human endothelial cells (HUVEC); actives raise or lower the signal
# In short: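 Primary human umbilical vein endothelial cells (3C system) were dosed with compound and cell-surface HLA-DR was quantified by ELISA at 24 h. Activity was fitted bidirectionally against DMSO as negative control and baseline.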
SMILES,outcome,AC50
O=[N+]([O-])c1cc(C(F)(F)F)ccc1Cl,inactive,–
O=C1OC2(c3cc(Br)c(O)c(Br)c3Oc3c2cc(Br)c(O)c3Br)c2c(Cl)c(Cl)c(Cl)c(Cl)c21,–,2.68 µM (active)
O=P(c1ccccc1)(c1ccccc1)c1ccccc1,inactive,–
BrC1CCC(Br)C(Br)CCC(Br)C(Br)CCC1Br (configuration not stated),–,3.33 µM (active)
CCCCC(CC)COC(=O)/C=C\C(=O)OCC(CC)CCCC (configuration not stated),inactive,–
Cc1ccc2n[nH]nc2c1,inactive,–
CC[Si](OC(C)=O)(OC(C)=O)OC(C)=O,inactive,–

# Read-out: Interleukin-8 (IL8), CXCL8 (gene 3576)
# Experiment: BSK_3C_IL8: BioMAP Diversity Plus: 3C Assay for Interleukin-8 (IL8) Biomarker Activity (AID 2283020)
# Details: primary human endothelial cells (HUVEC); actives raise or lower the signal
# In short: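 Primary human umbilical vein endothelial cells (3C system) were exposed to test chemical for 24 h, then IL-8 was quantified by ELISA. Responses were fitted bidirectionally against DMSO vehicle as baseline.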
SMILES,outcome,AC50
O=[N+]([O-])c1cc(C(F)(F)F)ccc1Cl,inactive,–
O=C1OC2(c3cc(Br)c(O)c(Br)c3Oc3c2cc(Br)c(O)c3Br)c2c(Cl)c(Cl)c(Cl)c(Cl)c21,–,13.2 µM (active)
O=P(c1ccccc1)(c1ccccc1)c1ccccc1,inactive,–
BrC1CCC(Br)C(Br)CCC(Br)C(Br)CCC1Br (configuration not stated),–,4.7 µM (active)
CCCCC(CC)COC(=O)/C=C\C(=O)OCC(CC)CCCC (configuration not stated),inactive,–
Cc1ccc2n[nH]nc2c1,inactive,–
CC[Si](OC(C)=O)(OC(C)=O)OC(C)=O,inactive,–

# Read-out: Monokine induced gamma interferon (MIG), CXCL9 (gene 4283)
# Experiment: BSK_3C_MIG: BioMAP Diversity Plus: 3C Assay for Monokine induced gamma interferon (MIG) Biomarker Activity (AID 2283021);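 on AC50: MIG protein level measured by immunoassay in the treated endothelial cultures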
# Details: primary human endothelial cells (HUVEC); actives raise or lower the signal
# In short: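 Primary human umbilical vein endothelial cells in the 3C system were exposed to chemical for 24 h, after which MIG was quantified by ELISA. Activity was fitted bidirectionally against DMSO as negative control and baseline.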
SMILES,outcome,AC50
O=[N+]([O-])c1cc(C(F)(F)F)ccc1Cl,inactive,–
O=C1OC2(c3cc(Br)c(O)c(Br)c3Oc3c2cc(Br)c(O)c3Br)c2c(Cl)c(Cl)c(Cl)c(Cl)c21,–,16.3 µM (active)
O=P(c1ccccc1)(c1ccccc1)c1ccccc1,inactive,–
BrC1CCC(Br)C(Br)CCC(Br)C(Br)CCC1Br (configuration not stated),inactive,–
CCCCC(CC)COC(=O)/C=C\C(=O)OCC(CC)CCCC (configuration not stated),inactive,–
Cc1ccc2n[nH]nc2c1,inactive,–
CC[Si](OC(C)=O)(OC(C)=O)OC(C)=O,inactive,–
